Experiments:
Assay in all cases: thermal shift delta Tm vs DMSO control; higher = stronger stabilization (binding)
Details in all cases: 12.5 µM; protein concentration 2 µM
[1] = test system: LOC_OS04G57630-cb004
In short: (§1)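 Rice kinase domain constructs, made in E. coli and purified, were placed in 96-well plates at 2 μM in 19.5 μl of 100 mM potassium phosphate pH 7.5, 150 mM NaCl, 10% glycerol and 5 × SYPRO Orange, with compound in DMSO. A temperature ramp from 25°C to 95°C at 0.05°C/s was used for differential scanning fluorimetry. The melting temperature shift is a triplicate mean compared with DMSO-only protein, derived from Boltzmann fits.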

[2] = test system: LOC_OS05G07850-cb002
In short: as §1

[3] = test system: LOC_OS05G16824-cb004
In short: as §1

[4] = test system: LOC_OS05G28520-cb001
In short: as §1

[5] = test system: LOC_OS05G30820-cb001
In short: as §1

[6] = test system: LOC_OS05G43570-cb004
In short: as §1

[7] = test system: LOC_OS06G16330-cb003
In short: as §1

[8] = test system: T1, LOC_OS06G22820-cb001
T1 sequence (whole entry): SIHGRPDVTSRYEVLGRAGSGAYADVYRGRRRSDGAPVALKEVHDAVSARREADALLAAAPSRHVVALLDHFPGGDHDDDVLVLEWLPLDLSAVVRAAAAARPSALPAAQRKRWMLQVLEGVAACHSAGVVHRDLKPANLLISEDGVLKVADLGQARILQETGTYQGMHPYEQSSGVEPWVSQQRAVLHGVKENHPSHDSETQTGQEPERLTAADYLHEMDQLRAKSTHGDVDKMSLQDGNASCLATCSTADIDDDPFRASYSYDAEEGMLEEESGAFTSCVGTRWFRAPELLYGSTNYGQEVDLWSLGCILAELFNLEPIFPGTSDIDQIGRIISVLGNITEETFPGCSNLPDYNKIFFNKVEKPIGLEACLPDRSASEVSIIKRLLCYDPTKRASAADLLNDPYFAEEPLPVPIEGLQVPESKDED
In short: as §1

[9] = test system: LOC_OS07G06570-cb004
In short: as §1

[10] = test system: LOC_OS07G07230-cb001
In short: as §1
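Note: purified Escherichia coli-expressed rice kinase domain construct.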

LOC_OS06G16330-cb003, sequence (as listed by the source): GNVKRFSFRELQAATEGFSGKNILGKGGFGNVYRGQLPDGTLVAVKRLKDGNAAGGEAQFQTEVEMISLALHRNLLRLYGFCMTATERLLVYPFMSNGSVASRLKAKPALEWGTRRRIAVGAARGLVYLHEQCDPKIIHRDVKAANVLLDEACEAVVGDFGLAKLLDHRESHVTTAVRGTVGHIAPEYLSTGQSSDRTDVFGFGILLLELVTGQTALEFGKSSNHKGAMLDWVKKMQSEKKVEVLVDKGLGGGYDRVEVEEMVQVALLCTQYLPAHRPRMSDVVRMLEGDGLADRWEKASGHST

COC(=O)[C@]12CCC(C)(C)C[C@H]1[C@H]1C(=O)C=C3[C@@]4(C)C=C(C#N)C(=O)C(C)(C)[C@@H]4CC[C@@]3(C)[C@]1(C)CC2 [Bardoxolone Methyl]
thermal shift delta Tm [1]: -4.85 °C
thermal shift delta Tm [2]: -6.24 °C
thermal shift delta Tm [3]: -7.05 °C
thermal shift delta Tm [4]: -4.77 °C
thermal shift delta Tm [5]: 0.07 °C
thermal shift delta Tm [6]: -2.54 °C
thermal shift delta Tm [7]: -3.91 °C
thermal shift delta Tm [8]: 0.1 °C
thermal shift delta Tm [9]: 0.47 °C
thermal shift delta Tm [10]: 0.11 °C

FC(F)c1nc2ccccc2n1-c1nc(N2CCOCC2)nc(N2CCOCC2)n1
thermal shift delta Tm [1]: 0.39 °C
thermal shift delta Tm [2]: 0.04 °C
thermal shift delta Tm [3]: 1.24 °C
thermal shift delta Tm [4]: 0.54 °C
thermal shift delta Tm [5]: 0.54 °C
thermal shift delta Tm [6]: 0.5 °C
thermal shift delta Tm [7]: 0.49 °C
thermal shift delta Tm [8]: 0.93 °C
thermal shift delta Tm [9]: 0.84 °C
thermal shift delta Tm [10]: 0.3 °C

CN(C)CCCn1cc(C2=C(c3c[nH]c4ccccc34)C(=O)NC2=O)c2ccccc21
thermal shift delta Tm [1]: 0.12 °C
thermal shift delta Tm [2]: 3.88 °C
thermal shift delta Tm [3]: 1.25 °C
thermal shift delta Tm [4]: 0.24 °C
thermal shift delta Tm [5]: 0.37 °C
thermal shift delta Tm [6]: 0.07 °C
thermal shift delta Tm [7]: 0.14 °C
thermal shift delta Tm [8]: 0.44 °C
thermal shift delta Tm [9]: 0.94 °C
thermal shift delta Tm [10]: 0.81 °C

COc1cc(N2CCC(N(C)C)CC2)ccc1Nc1ncc(Cl)c(Nc2ccccc2P(C)(C)=O)n1
thermal shift delta Tm [1]: 2.89 °C
thermal shift delta Tm [2]: 15 °C
thermal shift delta Tm [3]: 6.56 °C
thermal shift delta Tm [4]: 0.2 °C
thermal shift delta Tm [5]: 1.4 °C
thermal shift delta Tm [6]: 0.32 °C
thermal shift delta Tm [7]: 8.95 °C
thermal shift delta Tm [8]: 0.49 °C
thermal shift delta Tm [9]: 1.14 °C
thermal shift delta Tm [10]: 0.35 °C

O=C(Nc1nccs1)C(c1cc(F)ccc1O)N1Cc2ccccc2C1=O (stereo not given)
thermal shift delta Tm [1]: 0 °C
thermal shift delta Tm [2]: -0.08 °C
thermal shift delta Tm [3]: -0.86 °C
thermal shift delta Tm [4]: 0.12 °C
thermal shift delta Tm [5]: 0.61 °C
thermal shift delta Tm [6]: -0.04 °C
thermal shift delta Tm [7]: -0.29 °C
thermal shift delta Tm [8]: 0.38 °C
thermal shift delta Tm [9]: 1.35 °C
thermal shift delta Tm [10]: 0.63 °C

CN(C)Cc1cccc(N/C(=C2\C(=O)Nc3cc(C(N)=O)ccc32)c2ccccc2)c1
thermal shift delta Tm [1]: 0.27 °C
thermal shift delta Tm [2]: 5.34 °C
thermal shift delta Tm [3]: 2.95 °C
thermal shift delta Tm [4]: 0.22 °C
thermal shift delta Tm [5]: 0.46 °C
thermal shift delta Tm [6]: 0.7 °C
thermal shift delta Tm [7]: 0.53 °C
thermal shift delta Tm [8]: 0.79 °C
thermal shift delta Tm [9]: 1.03 °C
thermal shift delta Tm [10]: 0.16 °C

CCn1c(=O)c(-c2ccc(Cl)cc2Cl)cc2cnc(Nc3ccc(N4CCNCC4)c(F)c3)nc21
thermal shift delta Tm [1]: 4.17 °C
thermal shift delta Tm [2]: 10.6 °C
thermal shift delta Tm [3]: 6 °C
thermal shift delta Tm [4]: 2.8 °C
thermal shift delta Tm [5]: 0.68 °C
thermal shift delta Tm [6]: 0.35 °C
thermal shift delta Tm [7]: 6.75 °C
thermal shift delta Tm [8]: 0.87 °C
thermal shift delta Tm [9]: 1.3 °C
thermal shift delta Tm [10]: 4.1 °C

COc1c(C)c(C(=O)c2ccc(N)c(C(=O)O)c2)n2ccccc12
thermal shift delta Tm [1]: 0.19 °C
thermal shift delta Tm [2]: 0.78 °C
thermal shift delta Tm [3]: -2.73 °C
thermal shift delta Tm [4]: 0.86 °C
thermal shift delta Tm [5]: 0.51 °C
thermal shift delta Tm [6]: 0.58 °C
thermal shift delta Tm [7]: -0.18 °C
thermal shift delta Tm [8]: 0.47 °C
thermal shift delta Tm [9]: 1.2 °C
thermal shift delta Tm [10]: 0.36 °C

C=CC(=O)N1CCN(CCCn2c(=O)c(-c3c(Cl)c(OC)cc(OC)c3Cl)cc3cnc(NC)nc32)CC1
thermal shift delta Tm [1]: 0.34 °C
thermal shift delta Tm [2]: 0.01 °C
thermal shift delta Tm [3]: 3.63 °C
thermal shift delta Tm [4]: -0.19 °C
thermal shift delta Tm [5]: 0.06 °C
thermal shift delta Tm [6]: 0.18 °C
thermal shift delta Tm [7]: -0.29 °C
thermal shift delta Tm [8]: 0.15 °C
thermal shift delta Tm [9]: 0.73 °C
thermal shift delta Tm [10]: 1.75 °C

COc1cc(Nc2ncc(F)c(Nc3ccc4c(n3)N(COP(=O)(O)O)C(=O)C(C)(C)O4)n2)cc(OC)c1OC [Fostamatinib (R788)]
thermal shift delta Tm [1]: 1.74 °C
thermal shift delta Tm [2]: 12 °C
thermal shift delta Tm [3]: 12 °C
thermal shift delta Tm [4]: 0.41 °C
thermal shift delta Tm [5]: 2.2 °C
thermal shift delta Tm [6]: 0.38 °C
thermal shift delta Tm [7]: 12.2 °C
thermal shift delta Tm [8]: 0.25 °C
thermal shift delta Tm [9]: 0.55 °C
thermal shift delta Tm [10]: 0.44 °C

CC(C)(C)Cn1c(N)nc2ccc(-c3[nH]c(C(C)(C)C)nc3-c3ccc(F)cc3)nc21
thermal shift delta Tm [1]: -1.17 °C
thermal shift delta Tm [2]: 1.45 °C
thermal shift delta Tm [3]: -0.61 °C
thermal shift delta Tm [4]: 0.04 °C
thermal shift delta Tm [5]: 0.34 °C
thermal shift delta Tm [6]: 0.33 °C
thermal shift delta Tm [7]: 0.24 °C
thermal shift delta Tm [8]: 0.34 °C
thermal shift delta Tm [9]: 0.31 °C
thermal shift delta Tm [10]: 0.21 °C

COc1cc2ncc(-c3ccccc3)nc2cc1OC [Tyrphostin AG 1296]
thermal shift delta Tm [1]: 0.05 °C
thermal shift delta Tm [2]: 5.59 °C
thermal shift delta Tm [3]: 2.99 °C
thermal shift delta Tm [4]: -0.06 °C
thermal shift delta Tm [5]: 0.8 °C
thermal shift delta Tm [6]: 0.08 °C
thermal shift delta Tm [7]: 2.24 °C
thermal shift delta Tm [8]: 0.24 °C
thermal shift delta Tm [9]: 1.65 °C
thermal shift delta Tm [10]: 0.83 °C

COc1cc2ncnc(Nc3ccc(F)c(Cl)c3)c2cc1OCCCN1CCOCC1 [Gefitinib (ZD1839)]
thermal shift delta Tm [1]: -0.05 °C
thermal shift delta Tm [2]: 9.4 °C
thermal shift delta Tm [3]: -0.18 °C
thermal shift delta Tm [4]: 0.21 °C
thermal shift delta Tm [5]: 0.41 °C
thermal shift delta Tm [6]: 0.31 °C
thermal shift delta Tm [7]: 2.35 °C
thermal shift delta Tm [8]: 0.63 °C
thermal shift delta Tm [9]: 0.99 °C
thermal shift delta Tm [10]: 0.24 °C

CNC(=O)c1cc(Oc2ccc(NC(=O)Nc3cc(C(C)(C)C)nn3-c3ccc4ncccc4c3)c(F)c2)ccn1 [Rebastinib (DCC-2036)]
thermal shift delta Tm [1]: 10.4 °C
thermal shift delta Tm [2]: 14.3 °C
thermal shift delta Tm [3]: 0.76 °C
thermal shift delta Tm [4]: 0.81 °C
thermal shift delta Tm [5]: 1.05 °C
thermal shift delta Tm [6]: 0.62 °C
thermal shift delta Tm [7]: 10 °C
thermal shift delta Tm [8]: 0.59 °C
thermal shift delta Tm [9]: 0.44 °C
thermal shift delta Tm [10]: -0.15 °C

Cn1ncc(Cl)c1-c1cc(C(=O)N[C@H](CN)Cc2cccc(F)c2)sc1Cl
thermal shift delta Tm [1]: -0.03 °C
thermal shift delta Tm [2]: 0.66 °C
thermal shift delta Tm [3]: -1.28 °C
thermal shift delta Tm [4]: 0.54 °C
thermal shift delta Tm [5]: 0.43 °C
thermal shift delta Tm [6]: 0.61 °C
thermal shift delta Tm [7]: 0.52 °C
thermal shift delta Tm [8]: 0.88 °C
thermal shift delta Tm [9]: 1.37 °C
thermal shift delta Tm [10]: 0.28 °C

CNC(=O)c1ccccc1Nc1nc(Nc2ccc(N3CCOCC3)cc2OC)ncc1Cl
thermal shift delta Tm [1]: 1.29 °C
thermal shift delta Tm [2]: 11.8 °C
thermal shift delta Tm [3]: 5.34 °C
thermal shift delta Tm [4]: 0.37 °C
thermal shift delta Tm [5]: 0.69 °C
thermal shift delta Tm [6]: 0.1 °C
thermal shift delta Tm [7]: 4.89 °C
thermal shift delta Tm [8]: 0.54 °C
thermal shift delta Tm [9]: 1.58 °C
thermal shift delta Tm [10]: 0.57 °C

Nc1nc(Nc2ccc(S(N)(=O)=O)cc2)nn1C(=O)c1c(F)cccc1F
thermal shift delta Tm [1]: 1.19 °C
thermal shift delta Tm [2]: 12.5 °C
thermal shift delta Tm [3]: 8.94 °C
thermal shift delta Tm [4]: 0.98 °C
thermal shift delta Tm [5]: 1.95 °C
thermal shift delta Tm [6]: 0.82 °C
thermal shift delta Tm [7]: 8.67 °C
thermal shift delta Tm [8]: -0.12 °C
thermal shift delta Tm [9]: 1.81 °C
thermal shift delta Tm [10]: 0.21 °C

C[C@@H]1CN(CC(=O)Nc2ccc3c(c2)Cc2cccc(-c4cc(=O)cc(N5CCOCC5)o4)c2S3)C[C@H](C)O1
thermal shift delta Tm [1]: -0.04 °C
thermal shift delta Tm [2]: 0.16 °C
thermal shift delta Tm [3]: -0.46 °C
thermal shift delta Tm [4]: -0.13 °C
thermal shift delta Tm [5]: 0.31 °C
thermal shift delta Tm [6]: 0.21 °C
thermal shift delta Tm [7]: -0.2 °C
thermal shift delta Tm [8]: 0.77 °C
thermal shift delta Tm [9]: 1.02 °C
thermal shift delta Tm [10]: -0.36 °C

COCCOc1ccc2c(c1)ncn2-c1ccc2cccc(N3CCC(N)CC3)c2n1
thermal shift delta Tm [1]: 6.59 °C
thermal shift delta Tm [2]: 16.7 °C
thermal shift delta Tm [3]: 12.6 °C
thermal shift delta Tm [4]: -0.07 °C
thermal shift delta Tm [5]: 1.5 °C
thermal shift delta Tm [6]: 0.49 °C
thermal shift delta Tm [7]: 7.19 °C
thermal shift delta Tm [8]: 0.77 °C
thermal shift delta Tm [9]: 1.03 °C
thermal shift delta Tm [10]: 0.19 °C
